This excerpt belongs to a sample that is enriched for hits.
Tgondii IFNg: inhibitors of Toxoplasma gondii growth with IFN-gamma; activity change, negative = inhibition, % (no concentration beside the values); AID 1259416; 69,000 tested, 3.8% active; Toxoplasma gondii growth in IFN-gamma-treated host cells; hits give low values; in the data active = activity change below about -70%, passing the limit was not always enough;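 also: host cells are HeLa cells infected with Toxoplasma gondii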
The depositor's hits bear a star; i = inactive; ! = not active in a repeat.

SMILES | Tgondii IFNg
Cc1cc(C)cc(NC(=O)c2cc3cccnc3n(Cc3ccccc3)c2=O)c1 | -16
CS(=O)(=O)N1CCc2c(CNc3ncccn3)cncc2C1 | -1
O=C(Nc1cccc(Cl)c1)OC1CN2CCC1CC2 (stereo unspecified) | -78*
C[C@]12CC[C@H](O)C[C@H]1CC[C@@H]1[C@@H]2CC[C@]2(C)[C@@H](C3=CC(=O)OC3)CC[C@]12O | -85*
CNC(=O)[C@@H]1COC[C@@H]2CN(Cc3ccncc3)C[C@@H]21 | -14
c1csc(CN2CCN(CC3CC3)c3ncccc3C2)c1 | -22
c1nc2c(c(N3CCN4CCCC4C3)n1)CCNC2 (stereo unspecified) | -55
Cc1noc(C)c1CN1CC[C@@H]2C[C@H](C(=O)N(C)C)O[C@@H]2C1 | -19
C[C@@H]1O[C@@H](O[C@@H]2C=C3CCC4C(CC[C@]5(C)[C@@H](c6ccc(=O)oc6)CC[C@]45O)[C@@]3(C)CC2)C(O)C(O)[C@H]1O (stereo partly specified) | -80*
COc1cccc([C@@H]2CCN(Cc3cc4ccccc4n(C)c3=O)C[C@H]2O)c1 | -11
CCOc1ccc(C2NCCc3[nH]cnc32)cn1 (stereo unspecified) | 4
O=C(Nc1ccc(OC(F)(F)F)cc1)c1cc2cccnc2n(Cc2ccc(Cl)cc2)c1=O | 28
COc1cc(N2CC[C@@H]3[C@H]2CCN3Cc2cccnc2)ncn1 | -5
Fc1cc(F)c2c(c1)[C@H]1C=CC[C@H]1C(c1cccnc1)N2 (stereo partly specified) | -74*
CCCCCNC(=O)c1cc2cccnc2n(Cc2ccc(F)cc2)c1=O | -40
O=C(Nc1ccc(F)cc1Cl)c1c(O)c2cccnc2n(Cc2ccccc2)c1=O | 142
CCO[C@H]1CC[C@@H]2[C@H]1OCCN2Cc1cc(C)on1 | -81*
c1cncc(N2CCOCC3(CCCN(Cc4ccoc4)C3)C2)c1 (stereo unspecified) | -26
CC1(C)C(=O)[C@@H]2O[C@@H]2[C@@]2(C)C1C[C@@H](O)[C@]1(C)C2CC[C@@]2(C)[C@H](c3ccoc3)OC(=O)C3OC321 (stereo partly specified) | 5
CC(=O)O[C@H]1C(=O)[C@@]2(C)C([C@H](OC(=O)c3ccccc3)[C@]3(O)C[C@H](O)C(C)=C1C3(C)C)[C@]1(OC(C)=O)CO[C@@H]1C[C@@H]2O (stereo partly specified) | -74*
CN(C)CCN1C(=O)CC[C@@H]2[C@@H]1CCN2Cc1ccccn1 | -10
Cc1cccc(CN2C(=O)CC[C@@H]3[C@@H]2CCN3Cc2ccoc2)n1 | -6
O=C(NCCc1ccccc1)c1cc2cccnc2n(Cc2ccc(F)cc2)c1=O | 121
Cc1nonc1CC(=O)N(CCN(C)C)Cc1ccccc1F | 7
O=c1[nH]c2ccccc2n1C1CCN(CCCC(c2ccc(F)cc2)c2ccc(F)cc2)CC1 | -95*!
SMILES | Tgondii IFNg
O=C(NCCC(c1ccccc1)c1ccccc1)c1cc2cccnc2n(Cc2ccc(F)cc2)c1=O | -83*
COc1ccc(/C=C/C(=O)C2C(=O)N(C)C34CCCC3C2c2ccccc2O4)cc1 (stereo unspecified) | 13
Cc1nnc2ccc(-c3cccc(C(F)(F)F)c3)nn12 | -80*
O=C(c1cccc(Cl)c1)C1CCCN(C2CCCCC2)C1 (stereo unspecified) | -3
Cc1cccc2nc(CNC(=O)C3CC4(CCNCC4)CN3)cn12 (stereo unspecified) | 5
O=C(Nc1ccc(Oc2ccccc2)cc1)c1cc2cccnc2n(Cc2ccccc2)c1=O | -56
COc1cc(N2CCCC3(CCN(C)C3)C2)ncn1 (stereo unspecified) | 61
N#CC(C#N)=Cc1ccc(O)c(O)c1 | 0
COc1ccc(NC(=O)c2c(O)c3cccnc3n(Cc3ccccc3)c2=O)cc1F | 202
C=CCCC(=O)N1CC[C@@H]2OCCN(Cc3cccnc3)[C@@H]2C1 | 221
Cc1cnc(N2CCN3C[C@H](OCC4CC4)C[C@@H]3C2)nc1 | -15
O=C(Nc1ccc(C(F)(F)F)cc1)c1cc2cccnc2n(Cc2ccccc2)c1=O | 40
CSc1ccc(C(=O)N[C@H]2c3ccccc3[C@@H]3CNC[C@H]32)s1 | -1
O=C1[C@H]2CN(Cc3ccccn3)C[C@H]2CN1c1ccsc1 | 6
NC1CCN(c2cccnc2)C1 (stereo unspecified) | 13
O=C(Nc1ccccc1Cl)c1cc2cccnc2n(Cc2ccc(F)cc2)c1=O | 46
Cc1c2ccncc2c(C)c2c1[nH]c1ccccc12 | -80*
CN1C(=O)C2(CCN(Cc3cccn3C)CC2)c2ccccc21 | 34
CCc1ccccc1NC(=O)c1cc2cccnc2n(Cc2ccccc2F)c1=O | 1
Cc1ccc(C)c(NC(=O)c2c(O)c3cccnc3n(Cc3ccccc3)c2=O)c1 | 79
O=C(CCC1C(=O)NC(=O)NC1=O)Nc1ccc(Oc2ccc(F)cc2)cc1 | 10
COC(=O)CN1CN(c2ccccc2)C2(CCN(Cc3ccc4ccccc4c3)CC2)C1=O | -8
c1ccc2c(c1)[nH]c1cnccc12 | 29
O=C(NCC1CCC2(CCNCC2)O1)C1CC1 (stereo unspecified) | -65
COc1cc2c3cc1Oc1cc(ccc1O)C[C@@H]1c4c(cc(OC)c(O)c4Oc4ccc(cc4)C[C@H]3N(C)CC2)CCN1C | -94*
SMILES | Tgondii IFNg
O=Cc1cn(Cc2ccc(F)cc2)c2ccccc12 | -3
CN(C)c1ccc(-c2nccn2CCc2cnc[nH]2)cn1 | 3
CC(C)NC(=O)[C@H]1CCS(=O)(=O)[C@H]2CNC[C@@H]12 | -22
O=C(NC1CCCCC1)c1cc2cccnc2n(Cc2ccccc2F)c1=O | 81
COc1ccc(OC)c(/C=C/C(=O)C2C(=O)NC34CCCCC3C2c2ccccc2O4)c1 (stereo unspecified) | -74*
CC(=O)Nc1cccc(NC(=O)c2cc3cccnc3n(Cc3ccc(Cl)cc3)c2=O)c1 | 139
Cc1nccc2c1[nH]c1ccccc12 | 1
O=C(Nc1ccc(F)cc1F)c1c(O)c2cccnc2n(Cc2ccccc2)c1=O | -22
O=C(Nc1ccccc1F)c1c(O)c2cccnc2n(Cc2ccccc2)c1=O | 42
CCc1ccc(NC(=O)c2cc3cccnc3n(Cc3ccc(Cl)cc3)c2=O)cc1 | 50
C/C(=C\c1csc(C)n1)[C@@H]1C[C@@H]2O[C@@H]2CCC[C@H](C)[C@H](O)[C@@H](C)C(=O)C(C)(C)[C@@H](O)CC(=O)O1 | -68
Cc1cccnc1N1CC2(CCN(Cc3cccnc3)C2)C1 | 7
Cc1ccc2c(CCN)c(C)n(C)c2c1 | 0
O=C1CC[C@@]2(O)[C@H]3Cc4ccc(O)c5c4[C@@]2(CCN3CC2CC2)[C@H]1O5 | -8
Fc1cnc(N2CCC3(CC2)CNCc2ccccc23)nc1 | -84*
Cc1cccc(C)c1NC(=O)c1cc2cccnc2n(Cc2ccccc2F)c1=O | 13
Cn1cc(CN2CC3(CCN(C(=O)c4cccnc4)C3)C2)cn1 | -5

Screening results deposited in PubChem by Broad Institute.
